Several values for one entry are separate records, joined by “and”; a condition that tells them apart may be missing. Equal values may be shown once. Inconclusive results are not listed. Entries that show only a call come without a potency. The source holds several records for some structures; these can differ, active in one and inactive in another. Activity calls are given as the source filed them. Unless noted, calls follow the shape of the dose curve; as a rule, active = well fitted curve in the direction sought with a large enough effect in the repeat runs; inconclusive = weak or mixed curves; inactive = no such curve, though single readings can be large; an effect the other way counts as inactive or inconclusive.
How the values were obtained:
[1] = qHTS assay to identify aromatase inhibitors - cell viability counter screen (AID 743084);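 also: cells stimulated with testosterone during compound exposure; nearly all actives have a fitted effect of over 55% in size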; also: potency is read from the fitted curve at half-maximal effect
[2] = target: Aryl hydrocarbon receptor (Homo sapiens) (UniProt P35869); experiment: qHTS assay to identify small molecule that activate the aryl hydrocarbon receptor (AhR) signaling pathway (AID 743085); also: nearly all actives have a fitted effect of over 15% in size; also: potency is read from the fitted curve at half-maximal effect;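 as to activation: HG2L7.5c1 human HepG2 liver cells with stably integrated DRE-driven firefly reporter; series mostly up to about 70 µM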
How it was run: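 24 h compound exposure, 37C, HepG2-derived HG2L7.5c1 cells with DRE-responsive luciferase. Readouts: fluorescence viability, then luminescence at room temperature after 30 min.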

[3] = qHTS assay to identify small molecule that activate the aryl hydrocarbon receptor (AhR) signaling pathway - cell viability counter screen (AID 743086); also: nearly all actives have a fitted effect of over 45% in size; also: potency is read from the fitted curve at half-maximal effect
How it was run: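 HepG2-AhR-luc (HG2L7.5c1) cells, 4000/well, were preincubated 5 h at 37C, exposed to compound in qHTS format for 24 hr at 37C, then given CellTiter-Fluor for 30 min; viability was read as fluorescence in the reporter wells.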

[4] = qHTS assay to identify small molecule antagonists of the peroxisome proliferator-activated receptor gamma (PPARg) signaling pathway - cell viability counter screen (AID 743194); conditions: Potency: co-treated with 50 nM rosiglitazone unless noted; also: nearly all actives have a fitted effect of over 55% in size; also: potency is read from the fitted curve at half-maximal effect
How it was run: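 PPARg-UAS-bla HEK293H cells were plated, rested 5 h at 37 C, then treated with compounds plus rosiglitazone (50 nM final) for 17 h at 37 C; viability was then read by CellTiter-Glo luminescence after 30 min at room temperature.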

[5] = qHTS assay for small molecule agonists of the antioxidant response element (ARE) signaling pathway - cell viability counter screen (AID 743203; calls by dose curve; also: nearly all actives have a fitted effect of over 55% in size; also: potency is read from the fitted curve at half-maximal effect)
How it was run: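 Following 16 hrs of compound treatment at 37C, HepG2 cells with an ARE-controlled beta-lactamase gene were lysed with CellTiter-Glo. Luminescence was read after 30 min at room temperature.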

[6] = qHTS assay for small molecule activators of the heat shock response signaling pathway - cell viability counter screen (AID 743209); also: nearly all actives have a fitted effect of over 50% in size; also: potency is read from the fitted curve at half-maximal effect
How it was run: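 Readout: CellTiter-Glo luminescence, 30 min at room temperature. System: HSE-bla HeLa cells, 1500/well, plated overnight. Treatment: compounds in DMSO, 5 h at 37 C.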

[7] = qHTS assay for small molecule activators of the heat shock response signaling pathway (AID 743210; active = well fitted activation curve with a large enough effect in the signal ratio in the repeat runs, with a control signal flat, not every such curve was filed as active; the % refers to the signal ratio; also: potency is read from the fitted curve at half-maximal effect;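 as to activation: HeLa cells with beta-lactamase reporter driven by heat shock elements; series mostly up to about 63 µM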)
How it was run: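 Reporter gene assay: HeLa cells stably bearing an HSE-bla construct, compound treatment 5 h at 37 C, LiveBLAzer substrate 2.5 h at RT, fluorescence intensity.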

[8] = target: Peroxisome proliferator-activated receptor gamma (Homo sapiens) (UniProt P37231); experiment: qHTS assay to identify small molecule agonists of the peroxisome proliferator-activated receptor gamma (PPARg) signaling pathway (AID 743094; active = well fitted activation curve with a large enough effect in the signal ratio in the repeat runs, not every such curve was filed as active; the % refers to the signal ratio)
How it was run: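 Compounds dissolved in DMSO were added to PPARg UAS-bla HEK293H cells for 17 h at 37C, and reporter expression was quantified by fluorescence intensity after 1 h with LiveBLAzer B/G FRET substrate.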

Sequence of Aryl hydrocarbon receptor (Homo sapiens) (P35869 whole entry, looked up): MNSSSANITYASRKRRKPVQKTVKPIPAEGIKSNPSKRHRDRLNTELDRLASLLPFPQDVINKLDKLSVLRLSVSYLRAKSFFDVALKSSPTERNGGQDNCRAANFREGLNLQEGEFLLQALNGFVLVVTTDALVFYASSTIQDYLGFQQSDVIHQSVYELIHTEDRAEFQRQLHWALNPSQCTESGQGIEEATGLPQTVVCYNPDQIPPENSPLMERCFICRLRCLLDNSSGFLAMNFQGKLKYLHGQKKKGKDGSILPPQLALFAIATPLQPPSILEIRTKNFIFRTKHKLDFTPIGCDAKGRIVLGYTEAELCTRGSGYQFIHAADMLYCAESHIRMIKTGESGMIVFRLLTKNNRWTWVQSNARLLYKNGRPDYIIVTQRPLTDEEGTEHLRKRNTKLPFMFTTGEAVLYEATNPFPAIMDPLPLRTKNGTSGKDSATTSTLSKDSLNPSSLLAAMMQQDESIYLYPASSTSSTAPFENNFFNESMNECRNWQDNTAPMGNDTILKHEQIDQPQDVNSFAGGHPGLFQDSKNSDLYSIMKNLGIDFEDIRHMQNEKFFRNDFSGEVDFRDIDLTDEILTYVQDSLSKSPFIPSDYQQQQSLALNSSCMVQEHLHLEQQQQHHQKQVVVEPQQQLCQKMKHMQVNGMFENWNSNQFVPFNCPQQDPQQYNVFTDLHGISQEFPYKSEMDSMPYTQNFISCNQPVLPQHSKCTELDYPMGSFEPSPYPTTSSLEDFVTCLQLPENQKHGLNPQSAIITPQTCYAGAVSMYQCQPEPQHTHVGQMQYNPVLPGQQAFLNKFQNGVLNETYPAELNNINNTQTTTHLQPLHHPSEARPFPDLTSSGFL
Sequence of Peroxisome proliferator-activated receptor gamma (Homo sapiens) (P37231 whole entry, looked up): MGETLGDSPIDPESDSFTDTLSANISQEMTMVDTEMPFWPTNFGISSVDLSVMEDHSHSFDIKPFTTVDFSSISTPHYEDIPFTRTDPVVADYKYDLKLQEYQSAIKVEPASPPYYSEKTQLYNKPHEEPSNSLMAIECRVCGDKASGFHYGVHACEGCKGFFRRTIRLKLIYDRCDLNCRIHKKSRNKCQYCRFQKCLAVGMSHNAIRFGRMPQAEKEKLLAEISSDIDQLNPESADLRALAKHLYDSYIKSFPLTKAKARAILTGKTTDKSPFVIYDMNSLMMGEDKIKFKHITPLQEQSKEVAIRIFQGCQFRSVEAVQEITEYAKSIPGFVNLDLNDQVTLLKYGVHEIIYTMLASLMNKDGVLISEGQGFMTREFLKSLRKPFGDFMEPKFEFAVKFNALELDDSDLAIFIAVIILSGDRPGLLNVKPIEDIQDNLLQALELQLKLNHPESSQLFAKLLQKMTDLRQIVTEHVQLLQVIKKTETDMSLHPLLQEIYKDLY

Compound | Potency [1] | Potency [2] | Potency [3] | Potency [4] | Potency [5] | Potency [6] | Potency [7] | Potency [8]
c1ccc2c(c1)[nH]c1cnccc12 | inactive | 54.5 µM (active) | inactive | inactive | inactive | inactive |  | 
Cc1cc(C(F)(C(F)(F)F)C(F)(F)F)ccc1NC(=O)c1cccc(I)c1C(=O)NC(C)(C)CS(C)(=O)=O | inactive | inactive | inactive | inactive | inactive | inactive |  | 
CCCCCCCCCCCCCCC(Br)C(=O)O (configuration not stated) | inactive | inactive | inactive | 43.6 µM (active) |  | 24.5 µM (active) |  | 
CC(=O)[O-].CC(=O)[O-].[Hg+2] | 3.86 µM (active) | inactive | 7.7 µM (active) | 0.977 µM (active) | 1.22 µM (active) | 1.38 µM (active) |  | 
CC[C@H]1C[C@@H]2C[C@H]3c4[nH]c5ccc(OC)cc5c4CCN(C2)[C@@H]13 | inactive | 8.49 µM (active) | inactive | inactive | inactive | inactive | 45.9 µM (active) | 
Oc1c(Cl)c(Cl)cc(Cl)c1Cl | inactive | inactive | inactive | inactive |  | inactive |  | 
FC(F)(F)c1cccc(C2=CCN(CCc3ccc4ccccc4c3)CC2)c1 | inactive | inactive | inactive | inactive | inactive | inactive | inactive | 
CC(C)OC(=S)S | inactive | inactive | inactive | inactive | inactive | inactive |  | 
CCCCN(CCCC)C(=S)[S-].CCCCN(CCCC)C(=S)[S-].[Zn+2] | inactive | inactive | inactive | 5.49 µM (active) | 19.3 µM (active) | inactive |  | 
Clc1ccc(C(Cl)(Cl)Cl)c(Cl)c1 | inactive | inactive | inactive | inactive | inactive | inactive | inactive | 
FC(Cl)(Cl)Cl | inactive | inactive | inactive | inactive | inactive | inactive | inactive | 
CC(=O)C(Cl)(Cl)Cl | 18.7 µM (active) | inactive | 23.5 µM (active) |  | 0.743 µM (active) | inactive |  | 
C[C@@H]1CC[C@@]2(OC1)O[C@H]1[C@@H](O)[C@H]3[C@@H]4CC[C@H]5C[C@@H](O[C@@H]6O[C@H](CO)[C@H](O[C@@H]7O[C@H](CO)[C@@H](O)[C@H](O[C@@H]8OC[C@@H](O)[C@H](O)[C@H]8O)[C@H]7O[C@@H]7O[C@H](CO)[C@@H](O)[C@H](O[C@@H]8O[C@H](CO)[C@@H](O)[C@H](O)[C@H]8O)[C@H]7O)[C@H](O)[C@H]6O)[C@H](O)C[C@]5(C)[C@H]4CC[C@]3(C)[C@H]1[C@@H]2C | 2.9 µM (active) | inactive | 20.5 µM (active) | 23.2 µM (active) | 20.5 µM (active) | 29.2 µM (active) |  | 
C[C@@H]1O[C@@H](O[C@@H]2C=C3CC[C@@H]4[C@H](CC[C@]5(C)[C@@H](c6ccc(=O)oc6)CC[C@]45O)[C@@]3(C)CC2)[C@H](O)[C@H](O)[C@H]1O | inactive | inactive | inactive | 0.0119 µM (active) | 0.0211 µM (active) | 0.006 µM (active) |  | 
CC1CCC(C(C)C)C(OC(=O)c2ccccc2N)C1 (configuration not stated) | inactive and 47.9 µM (active) | inactive | inactive |  | inactive |  |  | 
CCC[CH2][Sn]([CH2]CCC)([CH2]CCC)[O]C(=O)c1ccccc1 | 1.54 µM (active) | inactive | 2.73 µM (active) | 0.49 µM (active) | 0.273 µM (active) | 1.38 µM (active) |  | 
COc1ccc(OC)c(CC(C)N)c1 (configuration not stated) | inactive | inactive | inactive | inactive | inactive | inactive | inactive | 

Compound | Potency [1] | Potency [2] | Potency [3] | Potency [4] | Potency [5] | Potency [6] | Potency [7] | Potency [8]
CC1(C)CN=C(NN=C(/C=C/c2ccc(C(F)(F)F)cc2)/C=C/c2ccc(C(F)(F)F)cc2)NC1 | 13.7 µM (active) | 1.22 µM (active) | 27.3 µM (active) | 9.77 µM (active) | 8.63 µM (active) | 24.5 µM (active) |  | 
CC(C)(O)c1cnn2c(-c3ccc(F)c(-c4c(F)cccc4C#N)c3)cnc2n1 | inactive | inactive | inactive | inactive | inactive | inactive |  | 
CC(=O)[O-].[Tl+] | inactive | inactive | inactive | inactive |  | inactive |  | 
O=[N+]([O-])c1ccc2ccc3cccc4ccc1c2c34 | inactive | inactive | inactive | inactive | inactive | inactive | inactive | 
c1ccc(OCC2CO2)cc1 (configuration not stated) | inactive | inactive | inactive | inactive | inactive | inactive |  | 
CCCCCCCCCC[N+](C)(C)CCCCCCCCCC | 21.1 µM (active) and 61.1 µM (active) | inactive | inactive | 15.5 µM (active) | 43.3 µM (active) | 34.7 µM (active) |  | 
N#CSCSC#N | 12.5 µM (active) and 17.1 µM (active) | inactive | inactive | 27.3 µM (active) | 55.7 µM (active) and 48.1 µM (active) | 19.9 µM (active) and 12.2 µM (active) |  | 
C[C@H]1CC[C@@H]2[C@@H](C)[C@H]3[C@H](C[C@H]4[C@@H]5CC=C6CC(O[C@@H]7O[C@H](CO)[C@H](O)[C@H](O[C@@H]8O[C@H](CO)[C@@H](O)[C@H](O)[C@H]8O)[C@H]7O[C@H]7O[C@@H](C)[C@H](O)[C@@H](O)[C@H]7O)CC[C@]6(C)[C@H]5CC[C@]34C)N2C1 (some centres not stated) | 19.9 µM (active) | inactive | inactive | 8.99 µM (active) | 7.94 µM (active) | 16 µM (active) |  | 
Cc1cc(N=Nc2ccccc2C)ccc1N | 24.3 µM (active) | 7.7 µM (active) and 4.33 µM (active) | 5.45 µM (active) and 2.73 µM (active) | inactive | inactive | inactive |  | 
CCCCCCCCCCCCCC[P+](CCCCCC)(CCCCCC)CCCCCC (tested in a mixture with another compound) | 6.11 µM (active) | inactive | 27.3 µM (active) | 0.49 µM (active) | 10.9 µM (active) | 3.47 µM (active) |  | 
O=c1ssc(Cl)c1Cl | 17.2 µM (active) | inactive | inactive | 38.9 µM (active) | 24.3 µM (active) | 49 µM (active) |  | 
Cc1cc(C)c(C2=C(OC(=O)CC(C)(C)C)C3(CCCC3)OC2=O)c(C)c1 | inactive | inactive | inactive | inactive | inactive | inactive | inactive | 
C[C@]12Cc3nonc3C[C@@H]1CC[C@@H]1[C@@H]2CC[C@@]2(C)[C@H]1CC[C@]2(C)O | inactive | inactive | inactive | inactive | inactive | inactive | inactive | 
[CH3][Hg][Cl] | 24.3 µM (active) | inactive |  | 12.3 µM (active) | 8.61 µM (active) | 54.8 µM (active) |  | 
CC(C)(C)c1ccc(CSc2cnn(C(C)(C)C)c(=O)c2Cl)cc1 | inactive | inactive | inactive |  | 24.3 µM (active) |  | inactive | 
CC(=O)O[C@H]1CC[C@@]2(C)C(=CC[C@@H]3[C@@H]2CC[C@]2(C)C(=O)CC[C@@H]32)C1 | inactive | inactive |  | inactive | inactive |  |  | inactive
S=C(SSC(=S)N1CCCCC1)N1CCCCC1 | 0.944 µM (active) | inactive |  | inactive | inactive | 0.106 µM (active) |  | 

Source: PubChem BioAssay (Tox21)
